In PubChem BioAssay one finds composite z-score and z-score data, which are given here for five molecules.

Assay [1] in a line: small molecules captured by biotinylated probe aFSTL3 – biochemical, small-molecule microarray, fluorescence 635/667, stem cell growth factor project, primary screen (AID 1064).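 Further: measures binding of the biotinylated anti-FSTL3 antibody to printed compounds.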 The settings on record: higher = more signal.
Assay [2] is described as follows: binders from COS7 lysate, DM2A8 probe, primary screen, torsin A project, cell lysate, small-molecule microarray, fluorescence 635/667 (AID 1065). As to conditions: higher = more signal, COS7 lysate expressing mutant human TOR1A.
Assay [3] is described as follows: small molecules captured by biotinylated probe aFGF2 – biochemical, small-molecule microarray, fluorescence 635/667, stem cell growth factor project, primary screen (AID 1067).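 Further: measures binding of biotinylated aFGF2 protein to printed compounds on slides; z-score merges feature fluorescence and signal-to-noise across triplicate slides.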 The settings on record: higher = more signal.
Assay [4] is described as follows: small molecules captured by biotinylated probe aFGF10 – biochemical, small-molecule microarray, fluorescence 635/667, stem cell growth factor project, primary screen (AID 1071).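 Further: score merges 667 nm spot intensity and signal to noise from triplicate slides.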 As to conditions: higher = more signal.
Assay [5] deals with Neurogenic locus notch homolog protein 2 (Homo sapiens) (UniProt Q04721). As to the kind of experiment: small molecules binding Notch2 protein – biochemical, small-molecule microarray, 635 nm fluorescence, stem cell growth factors, primary screen (AID 1073). The settings on record: higher = more signal.
The target in assay [6] is Pro-neuregulin-1, membrane-bound isoform (Homo sapiens) (UniProt Q02297). As to the kind of experiment: small molecules binding neuregulin-1 protein – biochemical, small-molecule microarray, fluorescence 635/667, psychiatric disease protein project, primary screen (AID 1075).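 Further: score combines 667 nm spot fluorescence with signal to noise.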 The settings on record: NRG1 binding, 635 nm fluorescence, higher = more signal.
Assay [7] relates to Neuregulin-1 EGF-like domain. Description: small molecules binding NRG1 EGF domain – biochemical, small-molecule microarray, 635 nm fluorescence, primary screen (AID 1081).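 Further: binding of the protein to compounds printed on small-molecule microarray slides.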 The settings on record: higher = more signal.
Assay [8] can be described thus: FRG1 expression reporter modulators in myotubes – cell-based, C2C12 myotubes, firefly/Renilla luciferase, luminescence, FRG1 inhibition for FSHD, primary screen (AID 1084). As to conditions: FRG1 promoter luciferase, higher = more signal, called active from +8 up or from −8 down.
The nature of assay [9]: small molecules captured by biotinylated probe aFST – biochemical, small-molecule microarray, fluorescence 635/667, stem cell growth factor project, primary screen (AID 1086).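 Further: score merges 667 nm fluorescence with signal-to-noise of each printed compound spot.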 The settings on record: higher = more signal.
The nature of assay [10]: binders of probe aHhip on microarray, primary screen, stem cell growth factor project, biochemical, small-molecule microarray, fluorescence 635/667 (AID 1087).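 Further: score merges spot fluorescence at 667nm with spot signal to noise ratio.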 As to conditions: higher = more signal.
Assay [11] concerns PRMT1 (protein arginine N-methyltransferase 1). Description: small molecules binding arginine methyltransferase PRMT1 – biochemical, small-molecule microarray, 635 nm fluorescence, primary screen (AID 1088).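 Further: binding of Prmt1 protein to compounds spotted on small-molecule microarray slides.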 The settings on record: higher = more signal.
A short description of assay [12]: growth effects on S. cerevisiae YJM789 – YJM789 clinical isolate, OD600, 24 h, basal, primary screen (AID 1089).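 Further: growth of clinical yeast isolate S. cerevisiae YJM 789 seeded 1000 cells per well; test concentration not given here.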 As to conditions: higher = more signal, called active from +8 up or from −8 down.
A short description of assay [13]: S. pombe growth modifiers, basal conditions – strain 972, OD600, 24 h, no modulator, primary screen (AID 1090).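 Further: basal condition with compound alone and no growth modifier present; test concentration not given here.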 The settings on record: S. pombe 972 growth, higher = more signal, called active from +8 up or from −8 down.
A short description of assay [14]: budding yeast growth modifiers under rapamycin – strain BY4716, OD600, 96 h, primary screen (AID 1091). Further: test concentration not given here. As to conditions: S. cerevisiae BY4716 + rapamycin, higher = more signal, called active from +8 up or from −8 down.
For assay [15], the target named is Torsin-1A-interacting protein 2 (Homo sapiens) (UniProt Q8NFQ8). Description: small molecules binding lysate-expressed LULL1 – cell lysate, human LULL1 lysate, 635/667 nm fluorescence, primary screen (AID 1092).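 Further: score merges per-feature 667 nm fluorescence with signal-to-noise.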 The settings on record: small-molecule microarray, hLULL1 lysate binding, 635 nm fluorescence; higher = more signal.
Assay [16] is described as follows: optical density change of DRC41 E. coli – strain DRC41, OD650, 24 h, E. coli filamentation project, primary screen (AID 1093).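 Further: MC1000 strain lacking acrAB efflux and sulA so SOS filamentation is blocked; test concentration not given here.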 As to conditions: E. coli DRC41 growth, higher = more signal, called active from +8 up or from −8 down.
A short description of assay [17]: probe aLefty2 binding to arrayed compounds – biochemical, biotinylated probe, 635/667 nm fluorescence, primary screen (AID 1094).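 Further: score merges spot fluorescence near 667 nm with spot signal-to-noise ratio.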 As to conditions: small-molecule microarray, higher = more signal.
The test system of assay [18] is Noggin (protein binding on small-molecule microarray). As to the kind of experiment: small molecules binding Noggin protein – biochemical, 635/667 nm fluorescence, primary screen (AID 1095).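 Further: score merges 667 nm feature fluorescence with signal to noise over triplicate slides.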 The settings on record: 635 nm fluorescence, higher = more signal.
In assay [19] the target is Neurogenic locus notch homolog protein 3 (Homo sapiens) (UniProt Q9UM47). Description: small molecules binding NOTCH3 protein – biochemical, 635/667 nm fluorescence, primary screen (AID 1096). The settings on record: small-molecule microarray, 635 nm fluorescence, higher = more signal.
The nature of assay [20]: probe aEGFR binding to arrayed compounds – biochemical, biotinylated probe, 635/667 nm fluorescence, primary screen (AID 1097).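 Further: probe is a biotinylated anti-EGFR antibody binding compounds printed on slides; score combines fluorescence near 667 nm and signal to noise of each spot.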 As to conditions: small-molecule microarray, higher = more signal.

SMILES strings stand for the structures. Active and inactive are the calls of the source.

Torsin-1A-interacting protein 2 (Homo sapiens), sequence (Q8NFQ8 whole entry, looked up): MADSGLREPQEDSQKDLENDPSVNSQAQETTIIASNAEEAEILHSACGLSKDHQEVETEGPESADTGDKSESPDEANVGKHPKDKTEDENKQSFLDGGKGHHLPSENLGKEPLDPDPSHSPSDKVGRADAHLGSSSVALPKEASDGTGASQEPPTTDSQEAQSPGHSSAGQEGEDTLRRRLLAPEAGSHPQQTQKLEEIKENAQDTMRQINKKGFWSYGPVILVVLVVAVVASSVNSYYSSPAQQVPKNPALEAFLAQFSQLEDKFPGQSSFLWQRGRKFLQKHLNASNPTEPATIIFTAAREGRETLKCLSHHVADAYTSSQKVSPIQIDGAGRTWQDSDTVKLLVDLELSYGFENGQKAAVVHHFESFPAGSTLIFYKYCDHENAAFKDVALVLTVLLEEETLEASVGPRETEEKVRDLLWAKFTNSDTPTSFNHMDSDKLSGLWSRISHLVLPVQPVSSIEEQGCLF
Pro-neuregulin-1, membrane-bound isoform (Homo sapiens), sequence (Q02297 whole entry, looked up, the tested form may be a part, canonical isoform): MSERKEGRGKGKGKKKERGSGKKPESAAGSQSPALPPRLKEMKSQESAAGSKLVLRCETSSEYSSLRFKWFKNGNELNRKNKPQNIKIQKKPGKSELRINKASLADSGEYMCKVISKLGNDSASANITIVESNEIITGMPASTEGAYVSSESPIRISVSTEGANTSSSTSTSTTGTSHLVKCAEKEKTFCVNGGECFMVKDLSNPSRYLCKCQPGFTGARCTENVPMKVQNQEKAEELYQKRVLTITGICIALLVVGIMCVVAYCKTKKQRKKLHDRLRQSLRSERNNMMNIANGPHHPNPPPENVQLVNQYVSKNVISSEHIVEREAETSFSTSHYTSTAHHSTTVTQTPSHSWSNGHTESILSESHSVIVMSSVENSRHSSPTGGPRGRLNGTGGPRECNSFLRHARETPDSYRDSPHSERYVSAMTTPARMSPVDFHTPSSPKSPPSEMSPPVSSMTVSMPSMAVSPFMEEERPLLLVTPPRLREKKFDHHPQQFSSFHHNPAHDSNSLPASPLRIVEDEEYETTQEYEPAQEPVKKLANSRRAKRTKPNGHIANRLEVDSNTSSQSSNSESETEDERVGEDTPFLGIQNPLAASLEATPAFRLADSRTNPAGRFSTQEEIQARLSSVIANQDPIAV
Neurogenic locus notch homolog protein 2 (Homo sapiens), sequence (Q04721 whole entry, looked up, canonical isoform): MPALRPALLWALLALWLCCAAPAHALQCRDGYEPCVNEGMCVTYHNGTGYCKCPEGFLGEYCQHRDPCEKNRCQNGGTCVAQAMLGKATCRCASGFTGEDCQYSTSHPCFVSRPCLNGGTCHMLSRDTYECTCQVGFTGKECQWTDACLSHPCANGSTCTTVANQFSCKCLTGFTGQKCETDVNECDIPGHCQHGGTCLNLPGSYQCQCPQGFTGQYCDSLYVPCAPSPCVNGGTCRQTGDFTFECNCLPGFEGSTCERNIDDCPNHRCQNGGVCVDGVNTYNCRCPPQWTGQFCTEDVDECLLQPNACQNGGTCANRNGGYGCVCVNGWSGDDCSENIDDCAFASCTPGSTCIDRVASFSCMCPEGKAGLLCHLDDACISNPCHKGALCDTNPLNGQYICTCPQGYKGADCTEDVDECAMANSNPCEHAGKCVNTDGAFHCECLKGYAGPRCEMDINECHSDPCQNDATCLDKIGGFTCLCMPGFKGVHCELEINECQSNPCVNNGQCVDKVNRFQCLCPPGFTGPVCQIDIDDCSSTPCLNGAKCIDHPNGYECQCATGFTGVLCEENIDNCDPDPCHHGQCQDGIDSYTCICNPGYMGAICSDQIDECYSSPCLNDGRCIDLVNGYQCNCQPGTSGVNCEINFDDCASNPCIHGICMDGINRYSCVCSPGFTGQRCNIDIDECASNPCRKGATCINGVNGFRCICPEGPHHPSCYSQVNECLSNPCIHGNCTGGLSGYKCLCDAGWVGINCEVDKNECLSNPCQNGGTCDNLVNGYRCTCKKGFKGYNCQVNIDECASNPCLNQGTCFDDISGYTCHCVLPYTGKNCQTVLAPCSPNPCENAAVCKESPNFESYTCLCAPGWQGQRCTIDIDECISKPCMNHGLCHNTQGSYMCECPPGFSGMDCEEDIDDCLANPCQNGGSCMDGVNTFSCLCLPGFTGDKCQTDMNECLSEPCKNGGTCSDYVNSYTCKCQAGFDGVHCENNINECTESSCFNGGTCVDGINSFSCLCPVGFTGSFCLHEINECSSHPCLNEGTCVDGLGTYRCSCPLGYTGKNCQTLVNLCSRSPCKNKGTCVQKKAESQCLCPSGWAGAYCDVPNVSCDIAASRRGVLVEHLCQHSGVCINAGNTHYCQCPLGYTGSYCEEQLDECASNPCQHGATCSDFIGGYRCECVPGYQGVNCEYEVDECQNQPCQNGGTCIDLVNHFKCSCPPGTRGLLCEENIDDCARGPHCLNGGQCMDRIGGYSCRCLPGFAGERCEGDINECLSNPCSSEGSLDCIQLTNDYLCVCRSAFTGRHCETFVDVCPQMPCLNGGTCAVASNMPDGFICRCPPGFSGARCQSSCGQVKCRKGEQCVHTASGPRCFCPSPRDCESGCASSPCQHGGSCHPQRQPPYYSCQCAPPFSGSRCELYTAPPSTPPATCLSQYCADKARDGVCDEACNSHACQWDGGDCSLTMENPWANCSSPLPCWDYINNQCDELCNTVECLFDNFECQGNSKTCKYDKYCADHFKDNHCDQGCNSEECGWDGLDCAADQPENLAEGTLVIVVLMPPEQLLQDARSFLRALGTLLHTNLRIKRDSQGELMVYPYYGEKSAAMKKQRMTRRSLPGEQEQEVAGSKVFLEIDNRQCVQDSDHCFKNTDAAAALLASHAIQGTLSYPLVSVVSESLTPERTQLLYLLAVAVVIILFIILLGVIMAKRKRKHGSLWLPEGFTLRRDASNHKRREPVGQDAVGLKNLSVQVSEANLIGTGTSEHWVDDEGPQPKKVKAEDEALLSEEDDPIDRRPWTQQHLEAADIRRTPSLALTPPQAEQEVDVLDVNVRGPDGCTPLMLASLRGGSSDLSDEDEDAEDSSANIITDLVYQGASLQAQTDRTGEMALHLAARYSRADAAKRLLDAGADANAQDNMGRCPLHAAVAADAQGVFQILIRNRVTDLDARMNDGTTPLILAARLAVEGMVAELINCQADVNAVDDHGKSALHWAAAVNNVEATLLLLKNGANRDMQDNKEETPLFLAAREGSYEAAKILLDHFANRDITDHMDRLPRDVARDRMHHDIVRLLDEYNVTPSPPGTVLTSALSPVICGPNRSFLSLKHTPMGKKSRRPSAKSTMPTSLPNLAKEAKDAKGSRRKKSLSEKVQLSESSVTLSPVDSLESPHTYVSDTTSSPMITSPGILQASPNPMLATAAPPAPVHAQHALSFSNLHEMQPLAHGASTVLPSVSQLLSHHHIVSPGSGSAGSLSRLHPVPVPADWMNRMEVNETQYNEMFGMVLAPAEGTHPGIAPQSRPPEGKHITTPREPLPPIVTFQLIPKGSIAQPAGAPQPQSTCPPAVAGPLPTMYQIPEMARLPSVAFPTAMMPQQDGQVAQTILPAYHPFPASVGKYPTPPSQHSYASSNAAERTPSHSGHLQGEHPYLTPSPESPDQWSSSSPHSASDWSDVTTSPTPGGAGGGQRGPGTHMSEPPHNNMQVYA

Turning to `CCOC(=O)C1=C[C@@H](C(C)(C)C)N(S(=O)(=O)c2ccc(C)cc2)[C@H]1c1ccccc1Cl`, the composite z-score in [1] is 0.284; in [2], 0.534; in assay [3] it was 0.122; in [4], 0.624; in assay [5] it was 1.61; in [6], 1.25. For the same molecule, the composite z-score in [7] was 1.14; in [9], 1.07; in [10], 0.0401; in assay [11] it was 1.53; in [15], 2.61; in [17], 0.144. In addition, the composite z-score in [18] was 0.614; in assay [19] it was 1.05; in assay [20], 0.0522. In addition, the z-score was -2.24 (inactive) in [8]; 0.168 (inactive) in assay [12]; 2.3 (inactive) in [13]; 2.15 (inactive) in assay [14]; -0.766 (inactive) in [16].

Turning to `COCCOC(=O)N1C(=O)[C@@]2(c3cc(C#CCC(C(=O)OC)C(=O)OC)ccc31)[C@H](C(=O)N1CCCCCCC1)[C@H]1C(=O)O[C@H](c3ccccc3)[C@H](c3ccccc3)N1[C@@H]2c1ccccc1OCCO`, the composite z-score in assay [1] stood at 3.92; in assay [2], 1.8; in [3], 0.825; in assay [4], 0.481; in assay [5] it was 1.39; in [6], 0.811. For the same molecule, the composite z-score was 1.12 in assay [7]; 3.34 in assay [9]; 2.72 in assay [10]; 1.56 in [11]; 2.88 in assay [15]; 1.82 in assay [17]. The composite z-score was 1.82 in assay [18], 1.14 in assay [19] and 1.06 in assay [20]. Moreover, the z-score in [8] was 0.158 (inactive); in assay [12], 0.917 (inactive); in [13], -1.08 (inactive); in assay [14], 3.51 (inactive); in [16], 0.858 (inactive).

On to `CC1(C)OC[C@@]23C=C(Br)[C@@H](C[C@H]12)[C@@]1(CO1)C3=O`, for which the composite z-score in [1] is -0.401; in assay [2] it was 0.374; in assay [3], -0.105; in [4], 0.403; in [5] it was 0.517; in [6] it was 0.146. Further, the composite z-score in assay [7] was 0.149; in assay [9] it was 0.0965; in assay [10], -0.0423; in [11], -0.0986; in [15] it was -0.202; in assay [17], -0.153. Moreover, the composite z-score was 0.232 in [18], 0.378 in assay [19] and -0.109 in assay [20]. For the same molecule, the z-score was -0.468 (inactive) in [8]; 0.409 (inactive) in assay [12]; -1.24 (inactive) in assay [13]; 0.125 (inactive) in [14]; -0.665 (inactive) in [16].

For `CN(C)CCCNC(=O)[C@@H]1c2ccccc2C(=O)N(C2Cc3ccccc3C2)[C@H]1c1ccc(CO)cc1`, the composite z-score in assay [1] was 0.158; in assay [2], 0.345; in [3], -0.0566; in assay [4] it was -0.273; in assay [5], 0.175; in assay [6] it was 0.618. Also, the composite z-score in [7] was 0.849; in assay [9], 0.178; in assay [10], -0.151; in assay [11] it was 1.56; in assay [15], 2.03; in assay [17] it was -0.127. Besides, the results for the composite z-score in assay [18], in [19] and in [20] were 0.0726, 0.241 and 0.111, respectively. Also, the z-score in assay [8] is -1.3 (inactive); in assay [12] it was -0.463 (inactive); in assay [13], -0.271 (inactive); in assay [14], -0.915 (inactive); in [16], 0.688 (inactive).

Regarding `CC(C)N1CC=CC23O[C@@H]4C=CCCOC(=O)C4[C@H]2C(=O)N(CCCCCO)[C@@H]3C1=O` (stereo not given in full), the composite z-score is -0.0451 in assay [1]; -1.06 in assay [2]; -0.103 in assay [3]; 0.279 in assay [4]; -0.905 in [5]; 1.93 in [6]. Further, the composite z-score in assay [7] is 1.21; in assay [9], -0.352; in assay [10], -0.353; in assay [11], 0.08; in assay [15], 0.988; in [17] it was -0.242. In addition, the values for the composite z-score in [18], in assay [19] and in assay [20] were 0.154, -0.23 and -0.236, respectively. Further, the z-score is -0.928 (inactive) in [8]; -0.0489 (inactive) in [12]; -0.0017 (inactive) in assay [13]; -0.569 (inactive) in assay [14]; 0.447 (inactive) in [16].
